Screens deposited in PubChem BioAssay by several laboratories.
Sampled rows, rich in hits. Any-hit rate of the full collection: about 3.5%.
Myeloid diff 2 – promotes myeloid progenitor differentiation; ER-HoxA9 myeloid progenitors, lysozyme-GFP differentiation, flow cytometry; calls only at 10 µM; 360,000 compounds, 1% hits; AID 624256;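 active means normalized GFP-positive differentiation at or above the plate's own cutoff, the solvent-only control mean plus 3 SD; inconclusive means no clear call, values can overlap the other calls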;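 further: cells exposed to compound for four days before flow analysis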
CHRM1 agonist – activates human CHRM1 receptor | P11229 | CHO-K1 hM1, Fluo-8 calcium fluorescence, agonist mode; 0% DMSO, 100% acetylcholine EC100 | activation, % at 3 µM | 360,000 compounds, 0.33% hits;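 active means activation above the run's mean compound activation plus 3 SD, cut at about 16% in these data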;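 further: peak over basal fluorescence ratio within a 140 s kinetic read after compound addition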
M1 antag – blocks human M1 muscarinic receptor | CHO-K1 hM1, Fluo-8 calcium fluorescence, ACh EC80 antagonist | 360,000 compounds, 1.3% hits | AID 588852 | inhibition, % at 3 µM | P11229;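 active means percent inhibition above its own plate's cutoff, namely the mean of that plate's compound wells plus 3 SD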;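 further: peak over basal fluorescence ratio during 140 s after agonist addition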
M1 PAM – human CHRM1 positive allosteric modulation. activation, % at 3 µM. AID 588819. 360,000 compounds, 0.088% hits. CHO-K1 hM1, Fluo-8 calcium fluorescence, ACh EC20; 0% = ACh EC20, 100% = maximal ACh. P11229; in the data active means activation above about 19%, passing the limit was not always enough
ATG4B inh – ATG4B (human) cysteine protease inhibition; ATG4B cleavage of LC3-PLA2, NBD-HPC fluorescence, 1 h; 340,000 compounds, 0.51% hits; Q9Y4P1; inhibition, % at 8.33 µM; in the data active means inhibition above about 40%
Target sequence (Q9Y4P1 whole entry, looked up): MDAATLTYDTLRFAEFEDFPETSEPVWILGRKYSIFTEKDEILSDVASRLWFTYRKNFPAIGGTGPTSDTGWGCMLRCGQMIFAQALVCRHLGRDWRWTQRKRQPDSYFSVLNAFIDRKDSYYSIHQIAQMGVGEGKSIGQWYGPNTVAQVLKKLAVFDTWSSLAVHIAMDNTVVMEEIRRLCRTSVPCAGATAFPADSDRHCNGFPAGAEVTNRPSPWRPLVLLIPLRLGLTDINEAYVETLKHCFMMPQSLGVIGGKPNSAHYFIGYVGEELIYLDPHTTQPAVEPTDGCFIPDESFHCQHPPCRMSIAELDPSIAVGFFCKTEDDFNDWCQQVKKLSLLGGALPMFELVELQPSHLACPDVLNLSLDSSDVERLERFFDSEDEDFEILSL
SKN-1 block – inhibitors of C. elegans SKN-1. C. elegans VP596 Pgst-4::GFP/RFP ratio, acrylamide-induced, 24 h. AID 624304. inhibition, % at 21.8 µM. 360,000 compounds, 0.49% hits;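 active means interference check ratio from 0.5 to 1.5 plus GFP to RFP signal ratio inhibition reaching or exceeding a fixed threshold, cut at about 30% in these data, passing the limit was not always enough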
ATG4B conf – confirmation of human ATG4B inhibitors | shares compounds with ATG4B inh | ATG4B protease fluorescent substrate cleavage assay | inhibition, % at 8.33 µM | 320 compounds, 92% hits; in the data active means inhibition above about 39%
PLA2 ctr – inhibits human PLA2, flagging false ATG4B inhibitors. shares compounds with ATG4B inh. inhibition, % at 8.33 µM. AID 588402. 1,600 compounds, 66% hits. purified PLA2, NBD-C6-HPC fluorescence, 45 min; in the data active means inhibition above about 50%
Target sequence (P04054 whole entry, looked up): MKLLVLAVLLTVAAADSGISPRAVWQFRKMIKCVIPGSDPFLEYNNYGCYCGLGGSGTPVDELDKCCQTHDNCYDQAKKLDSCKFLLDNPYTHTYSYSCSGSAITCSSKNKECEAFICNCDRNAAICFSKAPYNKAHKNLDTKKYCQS
Large screens that a line does not name were inactive (follow-up assays come after a bar, where shown).

Cc1cccc(-c2cc3nc(-c4ccccc4)cc(=O)n3[nH]2)c1	none
CNC(=O)CSc1cnc2ccccc2n1	none
CCc1ccc(NC(=O)NCCN2CCCCC2)cc1	none
CCOC(=O)Cc1csc(NC(=O)c2ccc(Br)o2)n1	none
CC1CCCC(NC(=O)NC(=O)COC(=O)c2ccc(O)cc2O)C1C (centres undefined)	none
N#CC1(c2ccccc2)CCC(=O)N1Cc1ccccc1 (centres undefined)	none
COc1ccc(CCNC(=O)CN(c2ccc(OC)c(OC)c2)S(=O)(=O)c2ccccc2)cc1OC	none
O=C(COC(=O)c1ccccc1Nc1ccccc1)NCc1ccccc1Cl	ATG4B inh 48.7 | PLA2 ctr inactive
Cc1c(NC(=O)c2cc3ccccc3o2)c(=O)n(-c2ccccc2)n1C	none
CCOC(=O)C1=CCC(c2ccccc2C)N(S(=O)(=O)c2ccc(C)cc2)C1 (centres undefined)	none (no result: ATG4B inh)
CCn1c(SCc2ccccc2Cl)nc2nc3c(cc2c1=O)CCCC3	ATG4B inh 40 | ATG4B conf 66 | PLA2 ctr inactive
COc1cccc(/C=C(\CC(=O)O)c2nc3ccccc3s2)c1	none
CC(C)(C)N1C(=O)c2ccccc2NC(=O)C1C(=O)Nc1ccc(N2CCOCC2)cc1 (centres undefined)	none (no result: CHRM1 agonist, M1 antag, M1 PAM, ATG4B inh)
Cc1cccc(C)c1OCC(=O)Nc1cccc(NC(=O)c2ccco2)c1	ATG4B inh 47.8 | ATG4B conf 56.6 | PLA2 ctr inactive
Cc1cc(/C=C2/C(=O)N(C)C(=S)N2C)ccc1N1CCCC1	none
CCC(C)c1ccccc1NC(=O)CN(CC)CC(=O)Nc1ccc2c(c1)OCCO2 (centres undefined)	none
CCCc1nn2c(-c3ccccc3)nnc2o1	none (no result: ATG4B inh)
CC(/C=C1\SC(=S)N(CC(=O)N2CCN(c3ccccc3)CC2)C1=O)=C\c1ccccc1	none
CCCCc1c(-c2ccc(OC)cc2)ncn1CCc1ccccc1OC	none (no result: CHRM1 agonist, M1 antag, M1 PAM, ATG4B inh)
Cc1ccc(OCc2nnc(SCC(=O)c3cccs3)n2-c2ccccc2)cc1C	ATG4B inh 62 | PLA2 ctr 78
COCCNc1nc(SCc2ccccc2)nc2sc3c(c12)CCC3	ATG4B inh 46 | PLA2 ctr 60
O=[N+]([O-])c1ccc(NC(=S)NCc2ccc(F)cc2)cc1	M1 antag 28, ATG4B inh 57 | PLA2 ctr 68
O=C(CN(C(=O)CCC(=O)Nc1nccs1)c1ccc(F)cc1)NCC1CCCO1 (centres undefined)	none
COc1ccc(C2=CC3=C(Br)C(=O)C(C)(OC(=O)C4CCCC4)C(=O)C3=CO2)cc1 (centres undefined)	ATG4B inh 65 | PLA2 ctr 81
COc1cc(OC)cc(-c2nc3ccccc3c(=O)n2OC(=O)c2ccc(C)c(C)c2)c1	ATG4B inh 56.5 | ATG4B conf 51.0 | PLA2 ctr inactive
Cc1c(NC(=O)c2ccccc2NC(=O)COc2ccccc2)cccc1C(=O)O	ATG4B inh 40 | PLA2 ctr inactive
C[N+]1(CC(O)c2ccccc2)CCCCCC1 (centres undefined)	none
Cc1ccc(C2C(/C=C3/SC(=S)NC3=O)=C(c3cccs3)Oc3ccccc32)cc1 (centres undefined)	ATG4B inh 57 (no result: Myeloid diff 2) | PLA2 ctr 55
Cc1cccc(N2C(=O)CN(Cc3ccccc3)C2=S)c1	ATG4B inh 49 | PLA2 ctr 63
COc1cccc(-c2ccc3ncnc(NCc4cccc(C)c4)c3c2)c1	ATG4B inh 40 | PLA2 ctr inactive
O=C1N/C(=N/NC(=O)c2cccc3ccccc23)S/C1=C\c1ccccc1OCc1ccccc1	ATG4B inh 91.4 | PLA2 ctr 91.1
N#C/C(=C\c1ccc[nH]1)C(=O)Nc1ccccc1Cl	none
Cc1cc(Br)ccc1S(=O)(=O)NCc1ccccc1	none
CC(C)Oc1ccc(C(=O)Nc2c3c(nn2C(C)(C)C)CS(=O)(=O)C3)cc1	none
Cc1ccccc1OCCOC(=O)c1cc(S(=O)(=O)N2CCOCC2)ccc1C	none (no result: ATG4B inh)
O=C1[C@H](Cc2ccccc2)NCC=CC[C@H](c2ccc(Cl)cc2)N1Cc1ccc(Cl)cc1	ATG4B inh 45 | PLA2 ctr 81
Cc1ccc(NC(=S)NCc2ccccc2)cc1S(=O)(=O)N1CCCCC1	ATG4B inh 57 | PLA2 ctr 75
COc1ccc(CN2CCC(=O)N([C@H](CO)CC(C)C)CC2)cc1OC	none
COc1ccc(C2C(C#N)=C(C)NC3=C2C(=O)c2ccccc23)cc1 (centres undefined)	none
O=C(Nc1nnc(SCc2cccc3ccccc23)s1)C1COc2ccccc2O1 (centres undefined)	ATG4B inh 44 | PLA2 ctr 62
CCCCNC(=O)c1c(O)c2cccc3c2n(c1=O)CCC3	none
NC(=O)C1CCN(c2nc(-c3cc4ccccc4o3)cs2)CC1	ATG4B inh 45 | PLA2 ctr inactive
NC(=O)COc1ccc(Nc2nnc(-c3ccc(O)cc3)c3ccccc23)cc1	ATG4B inh 57.0 | PLA2 ctr 68.8
Cc1cc(C)c2c(C)c(C(=O)Nc3c(C)n(C)n(-c4ccccc4)c3=O)oc2c1	ATG4B inh 70.5 | PLA2 ctr 69.1
CCN(CC)C(=S)Nc1ccc([N+](=O)[O-])cc1	ATG4B inh 57.9 | PLA2 ctr inactive
N#CCC(=O)Nc1ccc(C(=O)NCc2cccc(Cl)c2)cc1	ATG4B inh 53 | PLA2 ctr 71
C=CCn1c(SCC(=O)Nc2cc(Cl)ccc2C(=O)O)nc2sc(C)c(C)c2c1=O	ATG4B inh 60.9 | PLA2 ctr 52.9
Cc1ccc(NC(=O)C2(C)CCN2C(=O)c2ccccc2CCc2ccccc2)cc1C (centres undefined)	none (no result: ATG4B inh)
O=C(NCCC1=CCCCC1)Nc1ccc2nsnc2c1	ATG4B inh 46 | PLA2 ctr inactive
COC(=O)c1ccc(/C=N/OCC(=O)NC2CCCCCCC2)cc1	none
CCN(C(=O)CSc1nc2cc(C(=O)O)ccc2c(=O)n1-c1ccccc1F)C1CCS(=O)(=O)C1 (centres undefined)	none
Cc1cc(S(=O)(=O)N2CCN(c3ccccc3C)CC2)ccc1F	ATG4B inh 45 | PLA2 ctr 52
COc1cccc(C(=O)C2CCCN(Cc3cn(C)nc3-c3ccccc3)C2)c1 (centres undefined)	none
CCN(CC)CCCC(C)Nc1nccc2c(Cl)cccc12 (centres undefined)	none
Cn1c(C(=O)N2CCc3ccccc3C2)cc2oc3ccccc3c21	ATG4B inh 59 | PLA2 ctr 64
O=C(O)CC/C(=C\c1ccc(N2CCCC2)c([N+](=O)[O-])c1)c1nc2ccccc2s1	ATG4B inh 83 | PLA2 ctr 83
Fc1ccc(CNC(=S)Nc2ccc(Cl)cc2)cc1	ATG4B inh 43 | PLA2 ctr 52
CCc1ccc(C2=NN(C(=O)CCC(=O)O)C(c3cccs3)C2)cc1 (centres undefined)	none
O=C(O)C1OC1(c1ccccc1Cl)c1ccccc1Cl (centres undefined)	none
CC1=NN(c2ccccc2)C(=O)/C1=C/c1c(O)n(-c2ccc(F)c(Cl)c2)[nH]c1=O	ATG4B inh 55 (no result: Myeloid diff 2, CHRM1 agonist, M1 antag, M1 PAM, SKN-1 block) | PLA2 ctr 64
